ATXN2 expr inh: reduces ATXN2 reporter expression in HEK-293 cells | HEK-293 ATXN2-luciferase reporter, luminescence, 24 h | Potency, µM (doses to about 57 µM), most hits filed as inhibitors | 360,000 compounds, 0.72% hits | AID 1745845; further: nearly all actives have a fitted effect of over 55% in size
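qHTS (up to 57 uM final) was run with 24 h compound exposure of reporter cells at 37 °C. Each well was multiplexed: SteadyGlo luminescence measured ATXN2-luciferase expression after a fluorogenic Gly-Phe-AFC viability readout (25 uM final).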
ATXN viability: cell viability loss in ATXN counter-screen; S2 cells (HEK-293 line with an ATXN2-luciferase reporter) viability, CellTiter-Fluor protease fluorescence, 24 h; Potency, µM (top dose mostly 56.7 µM), usual class: cytotoxic; 400,000 compounds, 0.49% hits; AID 651635; further: nearly all actives have a fitted effect of over 40% in size
KB-3-1 tox: KB-3-1 parental cell cytotoxicity; Potency, µM (titrated, usually from 46.1 µM), hits mostly cytotoxic; KB-3-1 viability, CellTiter-Glo ATP luminescence, 72 h; 400,000 compounds, 1.4% hits; further: nearly all actives have a fitted effect of over 60% in size
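Viability of parental KB-3-1 cells, measured by CellTiter-Glo luminescence, followed a 72 h incubation at 37 °C with pinned compounds in phenol-red-free DMEM containing 10% FBS.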
HepG2 tox: counter-screen for TGF-b inhibitors: cytotoxicity in HepG2 cells; HepG2 CAGA-GFP viability, ATP luminescence, 18 h; Potency, µM (titrated, usually from 46.1 µM), actives largely listed as cytotoxic; 410,000 compounds, 0.76% hits
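HepG2 CAGA-GFP cells (1000/well, DMEM with 1% FBS) received compound, then TGF-beta at 500 pg/mL final, and were incubated 18 hours at 37 degrees C. Viability was read by CellTiter-Glo luminescence. Media-only wells were set as complete cell-killing and DMSO as no toxicity.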
KB-V1 MDR tox: kills drug-selected multidrug resistant KB-V1 cells | KB-V1 MDR cells viability, CellTiter-Glo, 72 h | Potency, µM (top dose mostly 46.1 µM), usual class: cytotoxic | 400,000 compounds, 3.4% hits | AID 1347076; further: nearly all actives have a fitted effect of over 60% in size
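Potencies derive from concentration-effect curves fitted to normalized luminescence (CellTiter-Glo) of KB-V1 cells treated for 72 h at 37 degrees C in phenol-red-free DMEM containing 10% FBS.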
TGFb inhibitor: inhibitors of TGF-b signaling; HepG2 CAGA-GFP TGF-b/SMAD3 reporter, GFP fluorescence, 18 h; TGF-beta stimulated, 500 pg/mL final; Potency, µM (titrated, usually from 46.1 µM), hits mostly inhibitors; 410,000 compounds, 1.2% hits; AID 588855; further: nearly all actives have a fitted effect of over 65% in size
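Inhibition was scored as loss of TGF-beta-induced (500 pg/mL final, 18 hours, 37 degrees C) GFP in HEPG2 cells carrying a CAGA-GFP reporter, in DMEM with 1% FBS. Well GFP was summed per cell; Activity was normalised to unstimulated and stimulated DMSO wells, then concentration-response fitting.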
Of the large screens only hits and unclear results are named; the others gave an inactive call. Hits are enriched below; roughly 5.9% of the tested compounds scored in any of these assays. The call rests on the fitted dose curve; in most records, active means well fitted curve in the direction sought with a large enough effect; inconclusive means small, poorly fitted or top-dose-only effect, or another doubt; inactive means no such curve, though single readings can be large; an effect the other way counts as inactive or inconclusive.

COc1ccc(/C=C2\CN(Cc3ccccc3)C/C(=C\c3ccc(OC)cc3OC)C2=O)c(OC)c1	ATXN viability inconclusive, KB-V1 MDR tox inconclusive
COc1cc(OC)c(C(=O)N2CCN(c3ccccn3)CC2)cc1OC	ATXN viability inconclusive
Cc1ccc(N(C)S(=O)(=O)c2cccc(C(=O)Nc3nc4ccccc4[nH]3)c2)cc1	ATXN viability inconclusive, KB-3-1 tox inconclusive, KB-V1 MDR tox 2.3µM
CCN(CC)C(=O)c1cccc(-c2csc(C(C)(O)c3cccc(F)c3)n2)c1 (centres undefined)	ATXN2 expr inh 28µM, ATXN viability inconclusive, KB-V1 MDR tox inconclusive, TGFb inhibitor inconclusive
Cc1ccc(OCCN2CCC2(C)C(=O)Nc2ccc3c(c2)OCO3)cc1 (centres undefined)	KB-3-1 tox inconclusive, KB-V1 MDR tox inconclusive
COc1ccc(C(=O)NCc2ccc3c(c2)OCO3)cc1S(=O)(=O)NCc1ccc(Cl)cc1	ATXN viability inconclusive
Cc1ccc(S(=O)(=O)N2CCN(C(=O)c3cc(-c4cccs4)nn3-c3ccccc3)CC2)cc1	KB-V1 MDR tox 4.6µM
S=C(c1cn(CCOc2cccc3ccccc23)c2ccccc12)N1CCCC1	KB-3-1 tox 18µM, KB-V1 MDR tox inconclusive
Cc1cc(NC(=O)c2ccc(S(=O)(=O)N(C)CC3CCCO3)cc2)no1 (centres undefined)	none
COc1ccc(C(=O)NCc2ccc3c(c2)OCO3)cc1S(=O)(=O)N(C)Cc1ccccc1	KB-V1 MDR tox 9.2µM
Cc1cc(N/N=C/c2ccc(N(C)C)cc2)c2ccccc2n1	none (no result: ATXN2 expr inh)
CC1=C(C(=O)Nc2ccccc2C)C(c2cccs2)n2nc(SCc3ccccc3)nc2N1 (centres undefined)	ATXN2 expr inh inconclusive, ATXN viability inconclusive, TGFb inhibitor inconclusive
CCc1ccc(S(=O)(=O)/N=C2/C=C(Sc3ncn[nH]3)C(=O)c3ccccc32)cc1	ATXN2 expr inh 16µM, ATXN viability inconclusive, HepG2 tox 2µM, TGFb inhibitor 1.4µM
O=Cc1c(NCc2ccco2)nc2ccccn2c1=O	none
Oc1c(C(Nc2ccccn2)c2ccccc2F)ccc2cccnc12 (centres undefined)	TGFb inhibitor 1.4µM (no result: ATXN2 expr inh, ATXN viability, KB-3-1 tox, KB-V1 MDR tox)
Cc1ccccc1-n1nc(C)c2cc(C(=O)N3CCN(S(=O)(=O)c4ccccc4)CC3)sc21	KB-V1 MDR tox 23µM
O=C(O)c1cc(-c2ccc3c(c2)OCO3)nc2ccccc12	none
COc1cc(SC)ccc1C(=O)Nc1nc2ccccc2[nH]1	ATXN2 expr inh 0.32µM, KB-3-1 tox 2.9µM, HepG2 tox 10µM, KB-V1 MDR tox inconclusive
N#CC(c1ccccc1)c1ccc([N+](=O)[O-])cc1 (centres undefined)	KB-3-1 tox 21µM
Cc1nc2nc(SCC(=O)NCc3ccccc3Cl)nn2c(C)c1Cc1ccccc1	ATXN viability inconclusive, TGFb inhibitor inconclusive
Cn1cccc1Cc1nnc(SCC(=O)Nc2ccc3c(c2)OCCO3)n1-c1ccc(F)cc1	none
CCOc1cc(C2Nc3cccc4cccc(c34)N2)ccc1O	ATXN viability inconclusive, KB-3-1 tox inconclusive, KB-V1 MDR tox 14.6µM
COc1ccccc1CNc1nc(-c2ccco2)nn1S(C)(=O)=O	none
COc1ccc(-n2c(C)c([N+](=O)[O-])c3ccc(O)cc32)cc1	none (no result: ATXN viability, KB-3-1 tox, HepG2 tox, KB-V1 MDR tox, TGFb inhibitor)
Cc1ccc(S(=O)(=O)Nc2ccc(N3CCCCC3)cc2)cc1	none
COc1ccc(-c2nnc(NC(=O)c3ccc(F)cc3)o2)cc1	ATXN viability 20µM, TGFb inhibitor inconclusive
COc1ccc(N(C)S(=O)(=O)c2cccc(C(=O)NCc3ccc(C)cc3)c2)cc1	KB-V1 MDR tox 6.5µM, TGFb inhibitor inconclusive
O=C(Nc1ccc(Cl)cc1)N[C@@H]1c2c(ccc3ccccc23)OC[C@@H]1CO	KB-3-1 tox inconclusive, KB-V1 MDR tox inconclusive, TGFb inhibitor inconclusive
